Among the data in PubChem BioAssay (NCATS) are Potency and outcome values, retold here.

Inconclusive results are not listed. The source made the active and inactive calls. Unless noted, the call rests on the fitted dose curve; in most records, active means well fitted curve in the direction sought with a large enough effect; inconclusive means small, poorly fitted or top-dose-only effect, or another doubt; inactive means no such curve, though single readings can be large; an effect the other way counts as inactive or inconclusive.

For experiment [1], the target named is Muscarinic acetylcholine receptor M1 (Rattus norvegicus) (UniProt P08482). Kind of experiment: qHTS Assay for Antagonists of Acetylcholine Muscarinic M1 Receptor: Kinetic Measurement of Intracellular Calcium Response (AID 943). Further: nearly all actives have a fitted effect of over 75% in size. Further: potency means the concentration at half of the fitted maximal effect. The gist of the method:
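Rat M1-CHO cells, 2000/well, overnight → Fluo-4 no-wash dye with probenecid, 1 h 37C → compound 10 min, room temp → basal read 6 s → carbachol EC80 (100 nM) → 4 min kinetic read; peak/basal.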

Experiment [2] has the same target. Kind of experiment: qHTS Assay for Antagonists of Acetylcholine Muscarinic M1 Receptor: Measurement of IP-One Response (AID 944). Further: nearly all actives have a fitted effect of over 75% in size. Further: potency means the concentration at half of the fitted maximal effect. From the text: NIH Molecular Libraries Screening Centers Network [MLSCN]
NIH Chemical Genomics Center [NCGC]
Acetylcholine muscarinic M1 receptor is a G-protein coupled receptor (GPCR) coupling to the Gq G protein. It is mainly expressed in brain and functionally related to the learning and memory processes. The agonists of this receptor have the potential for the treatment of Alzheimer's disease and cognitive impairments associated with Schizophrenia.
Upon an activation of the M1 receptor, phosholipase C (PLC) is activated to produce inositol 1,4,5-trisphosphate (IP3) and diacyl glycerol (DAG). The IP3 is very rapidly hydrolyzed to IP2, IP1 and then inositol by a series of enzymes and Ca2+ is quickly pumped back into ER by the calcium pump on the ER membrane, which effectively switches off the IP3 and Ca2+ signaling. For compound screen, the changes in intracellular free Ca2+ concentration can be measured by the fluorescence calcium dye such as Fura-2, Fluo-3 and Fluo-4 with a fluorescence kinetic plate reader. IP1 or total IPs including IP1, IP2 and IP3 are usually measured as an alternative method for assessing the function of Gq-coupled GPCRs. We have applied a time-resolved fluorescence based (TR-FRET) IP1 assay in which an IP1 specific antibody is used to detect the labeled IP1 tracer. When the cell lysate contains the elevated IP1, the TR-FRET between the labeled antibody and IP1 tracer is disrupted resulting in a reduction in the total signal. Since the TR-FRET is used, a homogenous assay with out cell wash and medium change is possible which also can be miniaturized into the high density format for HTS.
We have obtained a M1-CHO cell line transfected with rat acetylcholine M1 receptor and optimized this IP-One assay with this cell line for compound screening as a counter-screen assay for other Gq-coupled GPCRs.
NCGC Assay Protocol Summary:
The CHO-M1 (CHO-M1) cell line transfected with the rat acetylcholine muscarinic M1 receptor was obtained from American Type Culture Collection (ATCC). The cells were maintained in call culture flasks with F12 Kaighn's media (Invitrogen) supplemented with 10 % FBS, 100 units/ml penicillin, 100 ug/ml streptomycin and 250 ug/ml geneticin (Invitrogen) at 37C, 5 % CO2 in a humidified atmosphere. At 90-95 % confluence, the cells were then detached in 15 ml 0.25 % trypsin by 3 minutes incubation at 37C and centrifuged at 1000 RPM to remove the trypsin solution. The resulting cell pellet was resuspended in the cell freezing media containing 10 % DMSO (Invitrogen) at a density of 4 x 10^7 cells/ml. The aliquots of cells at 0.5 - 1 ml per vial were frozen down slowly at 1 degree C/min using a Cryo 1 degree C freezing container in the presence of isopropanol (Nalgene Nunc, Rochster, NY) overnight in a -80C freezer. The frozen cells were then transferred to liquid nitrogen for the storage up to one year.
The resuspended frozen cells were plated at 3 ul/well with 2000 cells in the black, tissue culture treated, clear bottom 1536-well plates. The cells were cultured at 37C, 5 % CO2 for overnight to allow the cells recovering from the frozen state. 20 nl/well of compound in DMSO solution was added to the assay plate and incubated for 10 min. Carbachol was prepared in stimulation buffer (10mM Hepes, 1mM CaCl2, 0.5 mM MgCl2, 4.2 mM KCl, 146 mM NaCl, 5.5 mM glucose 50mM LiCl 50mM pH7.4) which was added to the assay plate at 1 ul/well. After an incubation with carbachol at 37C, 5 % CO2 for 30 min, all the wells in the assay plate were added with 1 ul/well of d2 conjugated IP1 (d2-IP1) and 1 ul/well of Eu+ cryptate conjugated anti-IP1 antibody (Eu+-Ab), both from the IP-One kit (Cisbio USA., Inc.). After 10 min incubation at the room temperature, the assay plates were measured in the HTRF detection mode in ViewLux plate reader (Ex=337 nm. Em(1)=620 and Em(2)=665 nm)
1536-well assay protocol:
(1) 4 ul/well containing 2000 M1-CHO cells in 1536 tissue culture treated white plate
(3) Add 23 nl compound diluted in DMSO
[…]

The target in experiment [3] is Pyruvate kinase (Leishmania mexicana) (UniProt Q27686). Kind of experiment: qHTS Validation Assay for Inhibitors of Leishmania Mexicana Pyruvate Kinase (AID 945). The method, boiled down: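 Substrate mix (0.5 mM PEP, 0.1 mM ADP, 7 mM MgCl2, 50 mM KCl, pH 7.2 imidazole) received compound by pin tool, then 0.2 nM LmPYK E451W. After 1 h at room temperature, PKLight was added and luminescence measured.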
Pyruvate kinase (Leishmania mexicana), sequence (Q27686 2-499 E452W): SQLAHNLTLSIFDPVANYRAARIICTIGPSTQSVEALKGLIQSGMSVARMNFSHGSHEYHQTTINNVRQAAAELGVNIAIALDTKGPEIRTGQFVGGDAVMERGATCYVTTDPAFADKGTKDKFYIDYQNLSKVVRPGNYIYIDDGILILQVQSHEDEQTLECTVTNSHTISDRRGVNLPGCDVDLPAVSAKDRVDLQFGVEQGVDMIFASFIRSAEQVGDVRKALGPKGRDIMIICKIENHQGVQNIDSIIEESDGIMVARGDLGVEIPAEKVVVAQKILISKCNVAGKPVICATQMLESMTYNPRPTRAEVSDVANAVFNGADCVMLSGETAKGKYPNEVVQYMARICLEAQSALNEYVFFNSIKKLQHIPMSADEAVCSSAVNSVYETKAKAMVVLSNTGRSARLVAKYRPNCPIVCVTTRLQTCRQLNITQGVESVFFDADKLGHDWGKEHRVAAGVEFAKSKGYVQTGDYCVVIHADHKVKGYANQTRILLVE
(In general: qHTS replaces the single test concentration by a dilution series.)

Experiment [4] concerns the target Pyruvate kinase PKM (Homo sapiens) (UniProt P14618). Kind of experiment: qHTS Assay for Activators of Human Muscle Pyruvate Kinase (AID 954; active means well fitted curve in the direction sought with a large enough effect, not every such curve was filed as active). The gist of the method: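 Enzyme was run at intermediate activity so both inhibitors and activators could be detected. ATP formed from ADP and PEP by 0.1 nM human PKM2 during a 1 h room-temperature incubation was quantified by coupled luciferase luminescence.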

A short description of experiment [5]: Confirmation and Secondary Assay for Modulators of Hemoglobin Beta Chain Splicing at IVS2 705 locus (AID 930).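 Further: HeLa cells stably expressing the EGFP-705 splicing reporter; GFP fluorescence per well restored by corrected splicing of the IVS2-705 intron in EGFP; series mostly up to about 46 µM.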 The gist of the method:
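HeLa EGFP-705 reporter; 500 cells/well, o/n 37C 5% CO2; cpd 2 d; 488 ex/500-520 em laser scan; total peak GFP intensity/well. Ref: 500 nM […] antisense PNA.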

Experiment [6] is described as follows: Cell Viability - LYMP1-002 - Assay at 16 hr (AID 948). Further: potency means the concentration at half of the fitted maximal effect. The method, boiled down: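 LYMP1-002 human lymphoblastoid cells, 2500/well; 5 hr 37 C; cpd 16 hr 37 C; CellTiter-Glo 30 min RT; luminescence (ATP). Concentration-response, Hill-fit AC50. Pos ctrl tetraoctylammonium bromide.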
A short description of experiment [7]: Cell Viability - LYMP2-001 (AID 921).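 Further: cells exposed to compound for 24 h at 37 °C; nearly all actives have a fitted effect of over 70% in size.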 Further: potency means the concentration at half of the fitted maximal effect. The method, boiled down: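 CellTiter-Glo luminescence (intracellular ATP) after 24 hr compound exposure at 37 C, 2500 lymphoblastoid cells/well in complete medium. AC50 fitted with standard Hill equation; tetraoctylammonium bromide positive control.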
Experiment [8] can be described thus: MultiTox-Fluor Cytotoxicity Assay - LYMP1-001 - Dead Cells (AID 946).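 Further: cells exposed to compound for 16 h.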 Further: potency means the concentration at half of the fitted maximal effect. The method, boiled down: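 In this qHTS, 15 uM tetraoctylammonium bromide defined 100% and DMSO defined basal activity. Lymphoblastoid cells (LYMP1-001, 2500 per well) received compound for 16 hr at 37 C before a fluorogenic dead-cell substrate readout at 485/520 nm.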
Experiment [9] in a line: MultiTox-Fluor Cytotoxicity Assay - LYMP1-001 - Live Cells (AID 947). Further: potency means the concentration at half of the fitted maximal effect.
Experiment [10] in a line: qHTS Assay for Identification of Small Molecule Antagonists for Thrombopoietin (TPO) Signaling Pathway (AID 918). Further: potency means the concentration at half of the fitted maximal effect; nearly all actives have a fitted effect of over 60% in size. The note with it: TPO-dependent cell signaling reporter, antagonist mode. The gist of the method:
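Ba/F3 (murine, hTPO-R, GPIIb-luc reporter); overnight IL-3 withdrawal; cpd + TPO 26 pM final (EC50); 24 h 37 C/5% CO2; Steadylite luminescence after 10 min RT.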

Muscarinic acetylcholine receptor M1 (Rattus norvegicus), sequence (P08482 whole entry, looked up): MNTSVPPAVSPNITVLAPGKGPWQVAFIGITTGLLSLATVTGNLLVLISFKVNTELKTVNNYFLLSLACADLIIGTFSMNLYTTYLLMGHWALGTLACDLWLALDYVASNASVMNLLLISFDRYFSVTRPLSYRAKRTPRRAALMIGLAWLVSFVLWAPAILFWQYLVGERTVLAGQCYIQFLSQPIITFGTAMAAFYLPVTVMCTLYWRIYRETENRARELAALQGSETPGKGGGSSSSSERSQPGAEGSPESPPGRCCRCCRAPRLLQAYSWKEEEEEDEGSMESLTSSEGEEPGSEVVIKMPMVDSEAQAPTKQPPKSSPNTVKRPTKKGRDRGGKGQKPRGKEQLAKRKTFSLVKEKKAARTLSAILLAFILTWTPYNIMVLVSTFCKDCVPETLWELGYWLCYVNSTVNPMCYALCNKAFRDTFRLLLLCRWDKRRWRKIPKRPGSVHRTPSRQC
Pyruvate kinase PKM (Homo sapiens), sequence (P14618 whole entry, looked up): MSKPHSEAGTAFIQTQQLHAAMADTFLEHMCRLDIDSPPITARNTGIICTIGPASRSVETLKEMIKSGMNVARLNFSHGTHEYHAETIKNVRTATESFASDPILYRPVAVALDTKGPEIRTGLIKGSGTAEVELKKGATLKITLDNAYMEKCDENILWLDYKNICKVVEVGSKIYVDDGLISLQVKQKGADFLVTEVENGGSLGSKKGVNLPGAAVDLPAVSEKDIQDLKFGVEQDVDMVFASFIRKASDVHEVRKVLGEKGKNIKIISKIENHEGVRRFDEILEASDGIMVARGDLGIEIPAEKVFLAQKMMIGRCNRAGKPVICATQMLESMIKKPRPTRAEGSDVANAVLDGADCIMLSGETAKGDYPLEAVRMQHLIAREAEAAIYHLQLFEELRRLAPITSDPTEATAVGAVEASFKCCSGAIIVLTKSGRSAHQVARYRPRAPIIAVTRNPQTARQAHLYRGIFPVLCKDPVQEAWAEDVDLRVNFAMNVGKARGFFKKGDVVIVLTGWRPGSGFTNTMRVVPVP

For the compound `Cn1cnc2c(NCc3ccccc3)nc(NCCO)nc21`, the Potency entry in [1] and in experiment [2] was “inactive” throughout. Further, the outcome in experiment [3] and in [4] was inactive.
On to `Cc1ccc2c(Cl)cc(Cl)c(O)c2n1`, for which the compound was classed as inactive in [5].
Take `Nc1ccc(O)cc1`: the Potency in [6] was 50.1 µM (active).
Take `Cc1cc(C(C)(C)C)c(O)c(C(C)(C)C)c1`: the Potency entry in experiment [7], in experiment [8], in experiment [9] and in [6] was “inactive” in each case. For the same compound, the outcome in [5] was inactive.
Regarding `CC(=O)OCC[N+](C)(C)C`, the compound was called inactive in experiment [5].
For the compound `c1ccc2occc2c1`, the Potency entry in experiment [7], in experiment [8], in experiment [9] and in [6] was “inactive” each time.
On to `NC(N)=NCCCCN=C(N)N`, for which the outcome in experiment [5], in experiment [3] and in experiment [4] was inactive. For the same compound, the Potency in experiment [2] is 10 µM (active).
`O=C(O)/C=C(\CC(=O)O)C(=O)O`: in experiment [5], the call was inactive.
Regarding `Nc1c2ccccc2nc2ccccc12`, the Potency in [7] was 12.6 µM (active); in [8], 12.6 µM (active); in [6] it was 15.8 µM (active). Further, the outcome in [5] was inactive. The Potency entry in experiment [9] was “inactive”.
With `Oc1ccccc1`, the Potency entry in experiment [7], in experiment [8], in experiment [9] and in [6] was “inactive” throughout.
In the case of `C1N2CN3CN1CN(C2)C3`, the result in [5] was inactive.
Take `Brc1ccccc1-c1ccccc1`: the Potency result in [7], in experiment [8], in experiment [9] and in experiment [6] was “inactive” in each case.
In the case of `CCCC(=O)c1cc(O)c(O)cc1O`, the Potency result in experiment [7], in [8], in [9] and in experiment [6] was “inactive” each time.
`CC(C)(c1ccc(O)cc1)c1ccc(O)cc1`: the Potency result in experiment [7], in experiment [8], in experiment [9] and in experiment [6] was “inactive” each time.
Take `Cc1ccc(O)cc1`: the Potency result in experiment [7], in experiment [8], in experiment [9] and in [6] was “inactive” in each case. Further, the result in experiment [5] was inactive.
For the compound `Nc1cccc2c(N)cccc12`, the Potency result in experiment [7], in [8] and in experiment [6] was “inactive” in each case.
In the case of `O=C(NO)c1ccccc1`, the Potency entry in [7], in [8], in experiment [9] and in experiment [6] was “inactive” each time.
Regarding `Nc1ncnc2nc[nH]c12`, the compound was classed as inactive in [5].
With `O=[N+]([O-])c1ccc(-c2nc(-c3ccc(F)cc3)c(-c3ccncc3)[nH]2)cc1`, the Potency in experiment [10] is 12.6 µM (active). Besides, the Potency result in experiment [1] was “inactive”. Moreover, the compound was classed as inactive in [3] and in [4].
Consider `C[N+](C)(C)CCO`, for which the call in experiment [5], in experiment [3] and in experiment [4] was inactive. Moreover, the Potency result in experiment [2] was “inactive”.
On to `Brc1ccc([C@H]2CN3CCSC3=N2)cc1`, for which the Potency in [1] was 12.6 µM (active). Also, the call in experiment [3] and in experiment [4] was inactive.
Regarding `O=C(Oc1ccccc1)c1ccccc1O`, the Potency entry in experiment [7], in experiment [8], in experiment [9] and in [6] was “inactive” each time.
Take `COc1ccccc1N1CCN(CCN2C(=O)CC3(CCCC3)CC2=O)CC1`: the call in experiment [3] and in experiment [4] was inactive.
On to `OCc1c[nH]c2ccccc12`, for which the Potency result in experiment [7], in experiment [8], in experiment [9] and in [6] was “inactive” in each case. In experiment [5], the outcome was inactive.
For the compound `CC(C)C(C)(C)C(C)(C)C(C)(C)S`, the Potency result in experiment [7], in experiment [8], in [9] and in [6] was “inactive” each time.
Turning to `COc1cc(C=O)ccc1O`, the Potency entry in experiment [7], in [8], in experiment [9] and in experiment [6] was “inactive” each time.
For `CC(C)(C)c1ccc(O)c(O)c1`, in experiment [7], the Potency was 31.6 µM (active). The Potency result in [8] and in [9] was “inactive” throughout.
`O=C(c1ccccc1)c1ccccc1`: the Potency result in [7], in experiment [8], in experiment [9] and in [6] was “inactive” throughout.
With `CCN(CC)CCOc1ccc(/C(=C(\Cl)c2ccccc2)c2ccccc2)cc1`, the compound was classed as inactive in experiment [5].
Turning to `C1=CC2C3C=CC(C3)C2C1` (centres undefined), the Potency result in [7], in experiment [8], in experiment [9] and in [6] was “inactive” throughout.
As to `O=C1NC(c2cccc([N+](=O)[O-])c2)=CCN1c1ccccc1O`, the Potency entry in [1] and in experiment [2] was “inactive” throughout. For the same compound, the result in experiment [3] and in experiment [4] was inactive.
With `COC(=O)c1c(Cl)c(Cl)c(C(=O)OC)c(Cl)c1Cl`, in experiment [5], the compound was classed as inactive.
Turning to `CC(C)N(CCC(=O)c1ccc2ccccc2c1)Cc1ccccc1`, the Potency in [10] was 2.51 µM (active). Besides, the Potency result in [1] and in [2] was “inactive” in each case. For the same compound, the outcome in experiment [3] and in experiment [4] was inactive.
With `CCOC(=O)NNc1nncc2ccccc12`, the result in experiment [5] was inactive.
As to `CC(=O)OC/C=C(C)/C=C/C=C(C)/C=C/C1=C(C)CCCC1(C)C`, the compound was classed as inactive in experiment [5]. In addition, the Potency result in experiment [9] and in experiment [6] was “inactive” each time.
`CN(C)c1cc2c(Nc3ccc4c(cnn4Cc4ccccc4)c3)ncnc2cn1`: in experiment [2], the Potency is 11.2 µM (active). Further, the compound was called inactive in [3] and in experiment [4].
On to `CC(NCCC(c1ccccc1)c1ccccc1)c1ccccc1` (centres undefined), for which the call in experiment [5] was inactive.
In the case of `CCCCCCCCCCCCCCCC[n+]1ccccc1`, the Potency was 10 µM (active) in experiment [7], 10 µM (active) in [8], 20 µM (active) in [9] and 25.1 µM (active) in [6].
Turning to `CCCCC(CC)COC(=O)c1ccccc1C(=O)O` (centres undefined), the Potency result in [7], in [8], in experiment [9] and in [6] was “inactive” in each case.
